“And” between values parts separate entries of the source, which are not always exact repeats. Identical values can stand only once. In all, about 5,500 compounds went through this assay and about 2,000 (36%) were called active. Another 18% or so got no clear call; they are omitted. Cut-off read from the data, not from the text of the source: active = normalized growth mostly below about 0.91 (no sharp cut-off); inconclusive = no clear call, values can overlap the other calls; inactive = mostly above about 0.92. The list shows a part of the results.
Test: chemical genetic growth profiling, strain panel (AID 1159580);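 note: tested at 20 µM; growth read once vehicle control cultures reached saturation at 30 °C; 1 = growth at the plate median or of vehicle wells; lower values mean less growth of the strain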
Conditions: S. cerevisiae deletion strains, growth OD

Measured: normalized growth

CN1C(=O)CCS(=O)(=O)C1c1ccc(Cl)cc1 (stereo unspecified)
inactive: locus YAL013W, strain DEP1, hits give low values 1.01 | locus YAL021C, strain ccr4, hits give low values 0.981 | locus YAL026C, strain drs2, hits give low values 0.982 | locus YAL030W, strain snc1, hits give low values 0.992 | locus YAL040C, strain CLN3, hits give low values 1.03 | locus YBL061C, strain skt5, hits give low values 1 | locus YBR009C, strain hhf1, hits give low values 0.953 | locus YBR021W, strain FUR4, hits give low values 1.02 | locus YBR023C, strain chs3, hits give low values 0.995 | locus YBR171W, strain sec66, hits give low values 0.988 | locus YBR229C, strain ROT2, hits give low values 1.01 | locus YBR231C, strain swc5, hits give low values 0.965 | locus YBR279W, strain paf1, hits give low values 0.99 | locus YCL011C, strain gbp2, hits give low values 1.01 | locus YCL016C, strain dcc1, hits give low values 1.01 | locus YCL029C, strain bik1, hits give low values 1.02 | locus YCL061C, strain MRC1 (second series), hits give low values 0.999 | locus YCL061C, strain MRC1, hits give low values 0.99 | locus YCL069W, strain vba3, hits give low values 0.949 | locus YCR088W, strain abp1, hits give low values 0.982 | locus YDL005C, strain med2, hits give low values 0.991 | locus YDL035C, strain GPR1, hits give low values 1.02 | locus YDL040C, strain nat1, hits give low values 0.973 | locus YDL074C, strain BRE1, hits give low values 1.04 | locus YDL101C, strain DUN1, hits give low values 1.02 | locus YDL134C, strain PPH21, hits give low values 1.01 | locus YDL185W, strain tfp1, hits give low values 1.03 | locus YDL192W, strain arf1, hits give low values 1.01 | locus YDR001C, strain nth1, hits give low values 0.976 | locus YDR069C, strain doa4, hits give low values 0.971 | locus YDR101C, strain arx1, hits give low values 1.01 | locus YDR137W, strain rgp1, hits give low values 0.993 | locus YDR150W, strain NUM1, hits give low values 1.01 and 1 | locus YDR159W, strain sac3, hits give low values 0.883 | locus YDR162C, strain NBP2, hits give low values 1.02 | locus YDR195W, strain ref2 0.956 | locus YDR297W, strain sur2, hits give low values 0.983 | locus YDR318W, strain mcm21, hits give low values 1.01 | locus YDR334W, strain swr1, hits give low values 0.951 | locus YDR335W, strain msn5, hits give low values 0.972 | locus YDR363W, strain ESC2, hits give low values 1.03 | locus YDR388W, hits give low values 1.01 | locus YDR392W, strain spt3, hits give low values 0.939 | locus YDR502C, strain sam2, hits give low values 1.01 | locus YEL003W, strain gim4, hits give low values 0.982 | locus YEL037C, strain rad23, hits give low values 0.982 | locus YEL061C, strain CIN8 (second series), hits give low values 0.995 | locus YEL061C, strain CIN8, hits give low values 1.01 | locus YER002W, strain NOP16, hits give low values 1.01 | locus YER015W, strain faa2, hits give low values 0.985 | locus YER016W, strain bim1, hits give low values 1.03 | locus YER110C, hits give low values 1.01 | locus YER111C, strain swi4, hits give low values 0.996 | locus YER155C, strain BEM2 (second series), hits give low values 1 | locus YER155C, strain BEM2, hits give low values 1.01 | locus YER167W, strain BCK2, hits give low values 1.01 | locus YFR010W, strain ubp6, hits give low values 0.954 | locus YGL078C, strain dbp3, hits give low values 0.998 | locus YGL086W, strain mad1, hits give low values 1.01 | locus YGL167C, strain pmr1, hits give low values 0.963 | locus YGL173C, strain kem1, hits give low values 0.953 | locus YGL227W, strain vid30, hits give low values 0.98 | locus YGL240W, strain doc1, hits give low values 0.963 | locus YGL248W, strain PDE1, hits give low values 1.01 | locus YGL253W, strain hxk2, hits give low values 0.995 | locus YGR078C, strain PAC10, hits give low values 1.02 | locus YGR135W, strain pre9, hits give low values 1.01 | locus YGR229C, strain SMI1, hits give low values 1.03 | locus YGR252W, strain gcn5, hits give low values 1.01 | locus YHR013C, strain ard1, hits give low values 0.982 | locus YHR027C, strain rpn1, hits give low values 0.98 | locus YHR030C, strain SLT2, hits give low values 1.01 and 0.973 | locus YHR079C, strain IRE1 (second series), hits give low values 1.02 | locus YHR079C, strain IRE1, hits give low values 0.97 | locus YHR094C, strain hxt1, hits give low values 1.01 | locus YHR129C, strain ARP1, hits give low values 1.01 | locus YHR142W, strain chs7, hits give low values 0.975 | locus YHR200W, strain rpn10, hits give low values 1.01 | locus YIL066C, strain RNR3, hits give low values 1.02 | locus YIL073C, strain SPO22, hits give low values 1.05 | locus YIL125W, strain kgd1, hits give low values 1.01 | locus YIR030C, strain dcg1, hits give low values 1.01 | locus YJL092W, strain hpr5, hits give low values 0.997 | locus YJL095W, strain BCK1 (second series), hits give low values 0.977 | locus YJL095W, strain BCK1, hits give low values 1.04 and 0.994 | locus YJL115W, strain asf1, hits give low values 0.967 | locus YJL129C, strain trk1, hits give low values 0.994 | locus YJL134W, strain LCB3, hits give low values 1.01 | locus YJL154C, strain vps35, hits give low values 0.989 | locus YJL164C, strain tpk1, hits give low values 0.997 | locus YJL166W, strain qcr8, hits give low values 0.943 | locus YJL168C, strain set2, hits give low values 1.01 | locus YJL187C, strain SWE1 (second series), hits give low values 1.03 | locus YJL187C, strain SWE1, hits give low values 0.994 | locus YJR043C, strain POL32, hits give low values 1.02 | locus YJR066W, strain TOR1, hits give low values 0.885
